This is part of a sample that, as a whole, favours compounds with a hit. Of some 83,000 tested, about 20% had one in any assay.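 A percent growth of 40 corresponds to 60% growth inhibition; 0 means no net growth; -100 means all cells died. Active threshold: below 10.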 A number with no mark means an inactive call. Activity calls are given as the source filed them.
Legend:
Experiment in all cases: NCI-60 one-dose screen, 48 h (100 = growth as untreated, 0 = no growth, -100 = all killed)
Settings in all cases: 10 µM unless noted
SK-MEL-2 melanoma = system: SK-MEL-2 melanoma
EKVX NSCLC = system: EKVX NSCLC
SN12C renal = system: SN12C renal
UO-31 renal = system: UO-31 renal
TK-10 renal = system: TK-10 renal
ACHN renal = system: ACHN renal
CAKI-1 renal = system: CAKI-1 renal
A498 renal = system: A498 renal
CCRF-CEM leukemia = system: CCRF-CEM leukemia
MOLT-4 leukemia = system: MOLT-4 leukemia
RPMI-8226 leukemia = system: RPMI-8226 leukemia
OVCAR-8 ovarian = system: OVCAR-8 ovarian
OVCAR-5 ovarian = system: OVCAR-5 ovarian
OVCAR-4 ovarian = system: OVCAR-4 ovarian
SK-OV-3 ovarian = system: SK-OV-3 ovarian
IGROV1 ovarian = system: IGROV1 ovarian
OVCAR-3 ovarian = system: OVCAR-3 ovarian
HS 578T breast = system: HS 578T breast
NCI/ADR-RES ovarian = system: NCI/ADR-RES ovarian

Structure (SMILES) | growth (SK-MEL-2 melanoma) | growth (EKVX NSCLC) | growth (SN12C renal) | growth (UO-31 renal) | growth (TK-10 renal) | growth (ACHN renal) | growth (CAKI-1 renal) | growth (A498 renal) | growth (CCRF-CEM leukemia) | growth (MOLT-4 leukemia) | growth (RPMI-8226 leukemia) | growth (OVCAR-8 ovarian) | growth (OVCAR-5 ovarian) | growth (OVCAR-4 ovarian) | growth (SK-OV-3 ovarian) | growth (IGROV1 ovarian) | growth (OVCAR-3 ovarian) | growth (HS 578T breast) | growth (NCI/ADR-RES ovarian)
COc1cc(-c2nc3sccn3c2-c2ccnc(NCCCNS(=O)(=O)c3ccc(F)cc3)n2)ccc1F | 69.6% | 83.6% | 62.1% | 48.6% | 118% | 60.7% | 61.1% | 96.7% | 24.7% | 47.7% | 9.51% (active) | 26.7% | 112% | 51.9% | 90.4% | 69.6% | 65.9% | 92.6% | 34.2%
COc1ccc(C2=Nn3c(nnc3-c3cc(Cl)cc(Cl)c3Cl)SC2)cc1 | 22.4% | 41.3% | 39.3% | 5.61% (active) | 57.5% | 33.5% | 47.6% | -11.3% (active) | 0.0891% (active) | 8.31% (active) | 1.17% (active) | 19.5% | 6.36% (active) | 30.8% | 24.4% | -11% (active) | -24.6% (active) | 11.7% | -20.8% (active)
CCCCCCN1C(=O)/C(=c2\sc3n(c2=O)C2C(NN=3)N(CC)C(=O)N2CC)c2ccccc21 (stereo not drawn) | 50.1% | 65% | 19.1% | -2.09% (active) | 3.21% (active) | -43% (active) | 4.26% (active) | -5.48% (active) | 37.8% | 49.4% | 44.6% | -22.3% (active) | 32.4% | -35.5% (active) | 54.8% | 24.2% | -50.2% (active) | 4.83% (active) | -23.1% (active)
CCCCC1CCCC12NC(=O)NC2=O (stereo not drawn) | 100% | 107% | 96% | 85.1% | 92.7% | 99.4% | 107% | 98.3% | 101% | 122% | 101% | 113% | 88.2% | 106% | 110% | 88.8% | 92.8% | 112% | 92.9%
COc1cc(CCCO)c(OC)c(OC)c1OC | 118% | 105% | 99.6% | 90.4% | 109% | 106% | 92.3% | 83.6% | 108% | 110% | 112% | 107% | 103% | 102% | 107% | 109% | 111% | 102% | 104%
COc1cc(CCC[P+](c2ccccc2)(c2ccccc2)c2ccccc2)c(OC)c2c1OCO2 | -13.1% (active) | 25.4% | 29.6% | 93.9% | 12.1% | 94.1% | 75.8% | 41.5% | 37.8% | 44.4% | 10.4% | 9.83% (active) | 64.6% | 11.1% | 27.2% | 32.5% | 5% (active) | 38.4% | 98.5%
COc1cc(CNS(=O)(=O)c2ccc(C)cc2)ccc1OCc1cn(-c2ccccc2)nn1 | 102% | 87.6% | 93.3% | 79.5% | 104% | 95.1% | 88.5% | 59% | 88.9% | 88.4% | 67.9% | 93.2% | 97.9% | 56.8% | 97.6% | 83.7% | 85% | 86.1% | 81.3%
COc1ccc(C(=O)C(C)C)c2ccccc12 | 97.9% | 94.7% | 109% | 90.8% | 90.5% | 100% | 97.9% | 99% | -25.6% (active) | 97.2% | 82.5% | 126% | 98% | 108% | 107% | 128% | 120% | 90.8% | 107%
COc1ccc(CNC(=O)C(=O)[C@H](Cc2ccccc2)NC(=O)c2[nH]c3ccccc3c(=O)c2C)cc1 | 109% | 95.5% | 86.6% | 97.4% | 98.8% | 100% | 94.4% | 100% | 110% | 97.7% | 102% | 102% | 102% | 99.5% | 108% | 98.3% | 103% | 98.8% | 108%
Fc1cc(-c2nnc3n2NC(=Nc2ccc(Cl)cc2)CS3)c(Cl)cc1Cl | 88.3% | 95.2% | 108% | 65.6% | 91.6% | 95.2% | 94.2% | 77.8% | 214% | 87% | 66.9% | 94.9% | 80.3% | 89.9% | 89.8% | 57.2% | 91.6% | 89.3% | 88.3%
Cc1nc(S(=O)(=O)c2ccccc2)c(S(=O)(=O)Cc2ccc([N+](=O)[O-])cc2)o1 | 89.2% | 104% | 89.9% | 72.5% | 105% | 87.6% | 95.6% | 81.8% | 82.8% | 90.7% | 82.6% | 100% | 86.5% | 93.1% | 99.1% | 95.8% | 83.9% | 87.6% | 104%
O=C1COCCN1c1ccc(NCc2cn(C(=O)c3ccc(Cl)cc3)c3ccccc23)cc1 | 61.5% | 83.9% | 74.9% | 43.6% | -26% (active) | 65.7% | -28.7% (active) | -88.9% (active) | 77.1% | 85.7% | 52.6% | 66% | -25.7% (active) | 3.22% (active) | 15.7% | -2.18% (active) | 10.6% | 72.9% | 67%
C[C@H](C(=O)Nc1ccc(S(N)(=O)=O)cc1)S(=O)(=O)c1ccccc1 | 102% | 98.3% | 101% | 85.8% | 95.4% | 98.9% | 95.2% | 106% | 105% | 105% | 110% | 99.1% | 111% | 105% | 106% | 98.9% | 117% | 101% | 99.3%
Cc1nc2ccccc2c(/C=C/c2ccc(Cl)cc2)c1C(=O)/C=C/c1cccs1 | 90.9% | 80.9% | 72% | 54.3% | 125% | 78.3% | 46.2% | 40.9% | 59.6% | 54.7% | 53.4% | 74.9% | 92.6% | 60.7% | 78.5% | 46.6% | 82.2% | 86.7% | 80.7%
CCN1C(=O)N(CC)C2Nn3c(s/c(=C4\C(=O)Nc5ccccc54)c3=O)=NC21 (stereo not drawn) | 61.2% | 83.2% | 49.8% | 54.8% | 13.7% | 53.7% | 37.9% | -2.29% (active) | 35.9% | 59% | 53.2% | 43.6% | 66.4% | 54.9% | 75.8% | 52.3% | 10.5% | 34.7% | 73%
CNc1nc2c(s1)C(c1cc(F)ccc1F)CC(=O)N2 (stereo not drawn) | 61.3% | 97.8% | 71% | 63.9% | 17% | 87.8% | 51.5% | 34.4% | 40% | 37.3% | 87.3% | 91.3% | 89.7% | 83.2% | 71.9% | 73.7% | 55.6% | 70% | 71.7%
COc1ccc(C(=O)C[C@]2(O)C(=O)Nc3c(Cl)ccc(Cl)c32)cc1 | 37.5% | 51.2% | 39.8% | 46.8% | 71.6% | 44.5% | 32.3% | -23.6% (active) | 15.8% | 34.1% | 20.1% | 33.1% | 52.1% | 48.4% | 33.1% | 34.8% | 9.64% (active) | -3.94% (active) | 14.1%
